Rows were chosen to be rich in hits. Some 4.8% of all compounds tested hit in one or more screens of this group.
DAX1 inh-1 – inhibitors of human orphan nuclear receptor DAX1 (NR0B1). inhibition, % at 6.75 µM. HEK293 Gal4-DAX1 luciferase reporter, luminescence. 0.99% of 340,000 active. AID 504766;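 active = inhibition above the mean over all tested compounds plus 3 SD, cut at about 4.2% in these data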;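 note: 0% = DAX1-transfected cells with DMSO and 100% = empty-vector control cells with DMSO; inhibition shows as a rise in luminescence from relieved DAX1 repression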
Target sequence (P51843 207-470 limits assumed): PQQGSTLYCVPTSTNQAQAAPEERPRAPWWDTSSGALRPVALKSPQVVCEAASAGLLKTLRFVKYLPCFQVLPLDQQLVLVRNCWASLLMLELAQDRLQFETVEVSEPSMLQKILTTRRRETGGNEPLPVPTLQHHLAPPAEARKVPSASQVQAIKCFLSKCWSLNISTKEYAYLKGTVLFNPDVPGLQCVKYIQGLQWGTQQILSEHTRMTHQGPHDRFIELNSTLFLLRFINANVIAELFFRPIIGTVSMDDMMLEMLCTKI
ssDAF-12 act – S. stercoralis DAF-12 activation, primary screen; HEK293 ssDAF-12/GRIP1 lit1-tk-luc reporter, luminescence; % of 3 µM dafachronic acid response; activation, % at 6.8 µM; 1% of 370,000 active; AID 652126;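 active = activation above the mean over all tested compounds plus 3 SD, cut at about 0.9% in these data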;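 note: 0% = DMSO-only wells and 100% = 3 µM delta7-dafachronic acid wells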
SMARCA2 activ – SMARCA2 function activation, primary screen; MG213 cells, MMTV-luciferase reporter, dexamethasone, overnight; 1% of 370,000 active; activation, % at 9.1 µM; in the data active = activation above about 7.8%;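 note: 0% = vehicle wells and 100% = reference activator wells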
hcDAF-12 act – activators of H. contortus DAF-12 nuclear receptor | HEK293 hcDAF-12 lit1-tk-luc reporter, luminescence; 0% DMSO, 100% Δ7-dafachronic acid | activation, % at 6.8 µM | 1.4% of 370,000 active | AID 652067;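 active = activation above the mean of all tested compounds plus 3 SD, cut at about 5.5% in these data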;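 note: 100% = response to 3 µM Δ7-dafachronic acid high control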
DAX1 inh-2 – blocks DAX1 repression of SF-1 activated StAR promoter; HEK293T StAR-luciferase reporter, SF-1/DAX-1 repression relief; AID 652010; 1.1% of 370,000 active; inhibition, % at 6.8 µM;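 active = inhibition above the mean over all tested compounds plus 3 SD, cut at about 3.6% in these data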;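 note: 0% = DAX-1 cells with DMSO and 100% = cells lacking DAX-1 with DMSO; higher inhibition means more luminescence from relief of DAX-1 repression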
hgDAF12 agonist – activates the H. glycines DAF-12 receptor ligand-binding domain; HEK293 GAL4-hgDAF12 UAS-luciferase reporter, agonist luminescence; normalized to butyrate control; activation, % at 6.8 µM; 1.8% of 370,000 active;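 active = activation above a cutoff set at the mean of all screened compounds plus 3 SD, cut at about 10% in these data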;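 note: 0% = DMSO wells and 100% = sodium butyrate wells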
SMARCA2 act conf – confirmation of SMARCA2 (BRM) function activators; shares compounds with SMARCA2 activ; MG213 cells, MMTV-luciferase with dexamethasone, luminescence, overnight; MG213 cells expressing E1A, Rb sequestered; DMSO wells 0%, reference activator 100%; activation, % at 9.1 µM; 30% of 3,500 active;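 active = activation above its plate's cutoff, the mean activation of tested wells plus 3 SD, cut at about 7.9% in these data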
VP16 Luc act – activates GAL4-VP16 luciferase, flagging SMARCA2 activator hits; shares compounds with SMARCA2 activ; HEK293 GAL4-VP16 pG5luc reporter, luciferase luminescence; scaled: DMSO wells 0%, SAHA wells 100%; activation, % at 9.1 µM; 41% of 3,500 active; AID 686939;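 active = activation above the solvent-only control well mean plus 3 SD, averaged across control plates, cut at about 5.2% in these data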
LXR ag – activates human LXR-beta, counter-screen for hcDAF-12 agonists; shares compounds with hcDAF-12 act; HEK293 Gal4-LXR tk-luc reporter, luminescence, 24 h; normalized: DMSO 0%, positive control 100%; activation, % at 6.8 µM; 3,400 tested, under 10 active;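 active = mean percent activation of the reporter above a cutoff set as the average over tested compounds plus their standard deviation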
Target sequence (P55055 whole entry, looked up, the tested form may be a part): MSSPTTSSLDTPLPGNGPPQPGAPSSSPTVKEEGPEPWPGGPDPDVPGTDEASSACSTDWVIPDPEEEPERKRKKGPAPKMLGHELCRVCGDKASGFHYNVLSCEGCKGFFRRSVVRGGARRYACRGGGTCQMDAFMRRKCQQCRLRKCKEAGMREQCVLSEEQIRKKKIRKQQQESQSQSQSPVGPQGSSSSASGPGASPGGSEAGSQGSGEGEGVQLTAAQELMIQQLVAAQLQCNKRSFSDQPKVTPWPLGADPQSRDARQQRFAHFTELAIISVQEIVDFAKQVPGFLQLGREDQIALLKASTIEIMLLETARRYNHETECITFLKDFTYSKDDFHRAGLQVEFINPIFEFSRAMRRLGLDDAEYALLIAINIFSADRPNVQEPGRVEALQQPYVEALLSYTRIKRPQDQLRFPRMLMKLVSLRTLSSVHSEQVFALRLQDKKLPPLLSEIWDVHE
hcDAF12 conf – confirmation of H. contortus DAF-12 agonists. shares compounds with hcDAF-12 act. HEK293 hcDAF-12 lit1-tk-luc reporter, luminescence; % of Δ7-dafachronic acid response. activation, % at 6.8 µM. 61% of 3,400 active. AID 743032;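 active = mean activation across triplicate tests above the threshold derived from the earlier primary screen, cut at about 5.5% in these data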;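 note: 0% = DMSO only wells and 100% = 3 µM Δ7-dafachronic acid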
hgDAF12 conf – hgDAF-12 agonism, confirmation assay; HEK293 GAL4-hgDAF12 luciferase reporter, agonist mode; percent of butyrate response; activation, % at 6.8 µM; 80% of 3,300 active; AID 743050; shares compounds with hgDAF12 agonist;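 active = mean activation over triplicate wells above the hit cutoff derived from the earlier primary screen, cut at about 11% in these data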;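 note: 0% = DMSO low control and 100% = 2 mM sodium butyrate high control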
LXRb DAF12 ctr – LXR-beta agonism as DAF-12 counter-screen; shares compounds with hgDAF12 agonist; HEK293 Gal4-LXR luciferase reporter, 24 h; activation, % at 6.8 µM; 3,300 tested, under 10 active;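 active = mean activation of the triplicate above a set limit carried over from the primary screen, none filed active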
* = called active by the depositor; . = no result given; ! = not active in a repeat.

SMILES	DAX1 inh-1	ssDAF-12 act	SMARCA2 activ	hcDAF-12 act	DAX1 inh-2	hgDAF12 agonist	SMARCA2 act conf	VP16 Luc act	LXR ag	hcDAF12 conf	hgDAF12 conf	LXRb DAF12 ctr
Cc1cccn2cc(-c3c[nH]c4ccccc34)nc12	4.8*	0.9*	16.6*	6.9*	3.2	12.5*	6.0	10.4*	0.6	10.0*	.	.
COc1ccc2nc(SCc3ccccc3C)nc(C)c2c1	-0.9	-0.2	4.2	-2.0	0.2	1.6	.	.	.	.	.	.
O=C(NN=C1CCCC1)c1cc(O)cc(O)c1	0.5	-0.8	3.2	-1.2	1.5	3.2	.	.	.	.	.	.
COc1ccc2[nH]c3c(C)c4ccncc4c(C)c3c2c1	-0.5	2.0*	16.4*	7.3*	-1.8	-0.4	47.8*	1.2	0.3	3.7	.	.
O=C(NC1=NCCS1)C1COc2ccccc2O1 (stereo not given)	-5.1	-2.0	-2.6	-0.5	-1.1	-8.5	.	.	.	.	.	.
C(=C\c1ccco1)/c1nc2ccccc2[nH]1	-1.4	0.4	0.5	7.3*	2.4	9.5	.	.	0.8	9.4*	.	.
Cc1ccc(N2Cc3ccccc3C2=S)cc1	2.1	0.5	12.6*	3.5	3.6	20.8*	11.9*	11.4*	.	.	19.8*	0.8
C=CCN(C(=O)c1csnn1)C(C(=O)NCc1ccc(F)cc1)c1ccc(F)cc1 (stereo not given)	1.0	-0.9	0.0	-2.0	-0.3	-1.4	.	.	.	.	.	.
Cc1ccsc1/C=C/c1ccc2cccc(O)c2n1	2.6	1.8*	13.0*	15.4*	3.4	17.2*	-9.5	19.1*	1.5	13.6*	22.1*	0.9
CC1=CC(C)=Nc2ccc(C)cc2N1	2.5	0.2	8.8*!	5.6*	4.1*	15.7*	6.8	11.2*	0.0	2.6	11.6*!	0.7
O=C(CSc1cccc[n+]1[O-])Nc1cc2c(cc1Cl)C(=O)c1ccccc1C2=O	1.2	1.1*	12.1*	5.2	0.5	15.3*	13.1*	7.3*	.	.	12.6*	0.6
COc1ccc(OCc2ccc(/C=N\NC(=O)c3sccc3C)o2)cc1	0.9	-0.6	8.5*	1.7	1.3	13.9*	9.4*	1.6	.	.	4.4	0.1
CCCOC(=O)c1ccc(NC(=O)COC)cc1	0.5	-0.6	3.6	0.3	0.2	5.1	.	.	.	.	.	.
Cc1nnc(SCc2nc3ccccc3s2)n1N	3.6	1.0*	8.5*	9.5*	4.1*	7.7	8.2*	4.6	0.7	12.3*	.	.
COc1ccccc1N1CCN(C2=Nc3cccc4cccc2c34)CC1	-0.1	-0.3	9.2*	-1.1	4.0*	13.5*	21.8*	6.5*	.	.	7.9	0.4
O=C(/C=C/c1ccccc1Cl)Nc1cccnc1	1.6	0.8	9.0*	4.8	3.2	18.8*	8.3*	7.5*	.	.	21.4*	0.7
O=C(NC(=S)NCc1ccncc1)c1ccccc1	0.4	-1.3	-0.2	-0.7	-0.9	3.2	.	.	.	.	.	.
CC(C)COP(=O)(c1ccc(N(C)C)cc1)C(O)c1ccncc1 (stereo not given)	0.9	-0.8	0.4	-1.4	-0.2	0.0	.	.	.	.	.	.
O=C(OCCCc1ccncc1)c1ccc(S(=O)(=O)N2CCOCC2)cc1	-1.2	0.0	-3.2	1.5	0.7	-1.0	.	.	.	.	.	.
COC(=O)[C@@]1(C(C)C)N=C(c2cc(OC)c(OC)c(OC)c2)[C@]2(O1)C(=O)N(Cc1cn(-c3ccccc3)nn1)c1cccc(Cl)c12	.	-0.9	-2.9	-2.6	-1.6	-2.1	.	.	.	.	.	.
O=C(NN=C1CCCC1)c1cccc(O)c1	1.3	0.6	8.9*	3.2	2.8	13.5*	2.5	1.0	.	.	1.8	0.0
COc1cccc(CSc2nc3ccncc3[nH]2)c1	-1.2	0.4	9.3*	2.3	2.6	15.2*	6.0	7.0*	.	.	13.8*	0.5
Clc1cccc(/C=N/Nc2ncnc3ccccc23)c1	3.6	1.8*	10.0*	10.8*	2.7	13.4*	14.2*	14.6*	1.3	7.1*	17.9*	0.6
Cc1ccc(C)c(NC(=O)CSc2nnc(-c3ccccc3)o2)c1	-0.5	-1.5	-0.1	-0.7	-0.1	-0.4	.	.	.	.	.	.
OC(COc1cccc2ccccc12)CN1CCOCC1 (stereo not given)	0.5	-0.5	-0.9	-0.4	0.3	-4.6	.	.	.	.	.	.
SMILES	DAX1 inh-1	ssDAF-12 act	SMARCA2 activ	hcDAF-12 act	DAX1 inh-2	hgDAF12 agonist	SMARCA2 act conf	VP16 Luc act	LXR ag	hcDAF12 conf	hgDAF12 conf	LXRb DAF12 ctr
Cc1onc(-c2c(F)cccc2Cl)c1C(O)c1ccc(F)cc1 (stereo not given)	.	-0.7	-0.6	1.2	-0.6	-1.7	.	.	.	.	.	.
COc1ccc(-c2cc3ccc(OCC(N)=O)cc3oc2=O)cc1OC	0.4	-0.7	-0.1	1.7	0.2	1.9	.	.	.	.	.	.
CCn1c(/C=C/c2ccccc2)nc2ccccc21	0.4	1.4*	9.2*	11.2*	3.9*	15.3*	10.7*	10.7*	1.4	12.4*	17.0*	0.9
CCOc1ccc(NC(=O)c2ccncc2)cc1	3.5	-1.5	-2.3	0.8	0.0	-0.1	.	.	.	.	.	.
Cc1ccc(NC(=O)c2ccc3snnc3c2)cc1	-0.2	-0.6	9.2*	2.2	1.8	15.6*	3.2	12.0*	.	.	15.7*	0.5
CC(=O)N1CCN(c2ccc(NC(=S)NC(=O)c3ccccc3)cc2)CC1	0.2	-0.1	-3.3	3.5	-0.4	-3.4	.	.	.	.	.	.
Cn1c(CNc2ccc(Br)cc2)nc2ccccc21	4.7*	1.4*	2.8	11.5*	2.7	14.2*	.	.	1.2	10.8*	18.1*	0.8
